{"source": "PubChem BioAssay AID488859", "about": "(Sanford-Burnham Center for Chemical Genomics, 2010)", "note": "About 970 (69%) of roughly 1,400 compounds were called active. Inconclusive results (about 5%) are left out. So high a share suggests a set chosen from earlier hits. These entries were drawn from the full list. A number with no mark means an inactive call. No stated cut-off is given here; in the data, active means inhibition above about 45%; inconclusive means no clear call, values can overlap the other calls; inactive means below that.", "data": [{"target": "Ubiquitin-conjugating enzyme E2 N (Homo sapiens) (UniProt P61088)", "sequence (P61088 whole entry, looked up)": "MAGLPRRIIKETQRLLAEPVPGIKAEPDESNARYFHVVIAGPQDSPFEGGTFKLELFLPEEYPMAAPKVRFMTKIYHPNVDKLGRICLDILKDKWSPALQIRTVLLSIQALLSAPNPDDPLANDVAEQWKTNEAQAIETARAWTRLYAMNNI", "assay": "UBC13 polyubiquitination inhibitors, single-point retest, confirmation, biochemical, TR-FRET, single concentration (AID 488859)", "conditions": "at 10 µM, stronger effect = higher value", "values": [{"molecule": "CC1CN(C(=O)CCC(=O)NCCCN2CCC(Cc3ccccc3)CC2)c2cc(Cl)ccc2O1", "note": "(configuration not stated)", "inhibition": "87.8% (active)"}, {"molecule": "C=C1c2c(Cl)ccc(O)c2C(O)=C2C(=O)[C@]3(O)C(O)=C(C(N)=O)C(=O)[C@@H](N(C)C)[C@@H]3[C@@H](O)C12", "note": "(some centres not stated)", "inhibition": "50.8% (active)"}, {"molecule": "CCOC(=O)N1CCN(C(=O)Cc2ccc(-n3c(=S)[nH]c4ccccc4c3=O)cc2)CC1", "inhibition": "37.3%"}, {"molecule": "O=C(COC(=O)Cn1cnc2ccccc2c1=O)NCc1ccccc1Cl", "inhibition": "57.6% (active)"}, {"molecule": "O=c1cc(CO)oc(C(Nc2cccc([N+](=O)[O-])c2)c2ccccn2)c1O", "note": "(configuration not stated)", "inhibition": "39.1%"}, {"molecule": "C#CCOCCOCCOCCNc1nc(N2CCN(C(=O)CCCCCCCCCCNC(=O)[C@H](CCCCN)n3cc(C)nn3)CC2)nc(N2CCN(C(=O)CCCCCCCCCCNC(=O)[C@H](CO)n3cc(CCCSC)nn3)CC2)n1", "inhibition": "121% (active)"}, {"molecule": "CC[C@@H](C)[C@@H]1CN([C@@H](C)CN2CCC[C@H]2CN2C(N)=NC[C@H]2C(C)C)C(=N)N1CCc1ccc(Cl)c(Cl)c1", "inhibition": "38.2%"}, {"molecule": "NC[C@H](Cc1ccccc1)NCCc1cc(C(F)(F)F)cc(C(F)(F)F)c1", "inhibition": "40.1%"}, {"molecule": "Cc1ncc(CO)c(/C=N/NC(=O)c2cccc(S(=O)(=O)N3CCCC3)c2)c1O", "inhibition": "32.9%"}, {"molecule": "CCN1CCN(CCNC(=O)c2ccc(/C=C3/Sc4ccccc4N(Cc4cccc(C)c4)C3=O)cc2)CC1", "inhibition": "85.6% (active)"}, {"molecule": "CCCC[C@@H]1CN=C(N)N1CCc1cc(C(F)(F)F)cc(C(F)(F)F)c1", "inhibition": "55.4% (active)"}, {"molecule": "CN1CCN(CCCNC(=O)c2ccc(/C=C3\\Oc4ccccc4N(Cc4ccc(Cl)cc4)C3=O)cc2)CC1", "inhibition": "111% (active)"}, {"molecule": "CC1(C)Cc2ccccc2-c2[nH]c(=S)[nH]c(=O)c21", "inhibition": "26.2%"}, {"molecule": "O=C(CCCCCN1C(=O)c2cccc3cccc(c23)C1=O)NCc1ccco1", "inhibition": "50.7% (active)"}, {"molecule": "Cc1cccc(OCC(O)CN2CCN(CCN3C(=O)c4cccc5cccc(c45)C3=O)CC2)c1C", "note": "(configuration not stated)", "inhibition": "101% (active)"}, {"molecule": "CCCCN(C)CCCNC(=O)c1cc(-c2cccs2)nc2ccccc12", "inhibition": "45.7% (active)"}, {"molecule": "Cc1ccccc1C(=O)OC1OC(=O)C(Cl)=C1Nc1ccccc1", "note": "(configuration not stated)", "inhibition": "88.9% (active)"}, {"molecule": "CCCCCCCCCCOC(=O)Cn1c(COc2cccc(OC)c2)[n+](C)c2ccccc21", "inhibition": "63.8% (active)"}, {"molecule": "NC(N)=N/N=C/c1ccc(OCc2ccc(Cl)cc2Cl)cc1", "inhibition": "121% (active)"}, {"molecule": "Cc1cc(C)c(NC(=O)C[N+](C)(C)CC(O)COc2cccc3ccccc23)c(C)c1", "note": "(configuration not stated)", "inhibition": "60.3% (active)"}, {"molecule": "Cc1ccc(NC2=C(Cl)C(=O)OC2OC(=O)c2ccccc2C)cc1", "note": "(configuration not stated)", "inhibition": "62% (active)"}, {"molecule": "NC(=O)NC(CC(=O)NNC(=O)c1ccccn1)c1ccc(Cl)cc1", "note": "(configuration not stated)", "inhibition": "95.3% (active)"}, {"molecule": "Cc1ccc(N(C(=O)c2snc(C(N)=O)c2N)C(C(=O)NCC2CCCO2)c2c[nH]c3ccccc23)cc1", "note": "(configuration not stated)", "inhibition": "70.6% (active)"}, {"molecule": "CCOC(=O)c1cccc(NS(=O)(=O)c2c(C(=O)N3CCCCCC3)c(C)n(C)c2C)c1", "inhibition": "43.9%"}, {"molecule": "CCOC(=O)[C@@H]1[C@H]2COc3cc(OC)ccc3[C@H]2N2C(=O)N(c3ccc(F)cc3)C(=O)[C@]12C", "inhibition": "1.2%"}, {"molecule": "CCN(CC)CCNC(=O)c1ccc(NC(=O)c2cc(-c3ccncc3)nc3ccccc23)cc1", "inhibition": "91.5% (active)"}, {"molecule": "C#CCOCCOCCOCCNc1nc(N2CCN(C(=O)C([C@@H](C)O)n3cc([C@@H](N)CCCCN)nn3)CC2)nc(N2CCN(C(=O)[C@H](CCCCN)n3cc(CN)nn3)CC2)n1", "note": "(some centres not stated)", "inhibition": "113% (active)"}, {"molecule": "COc1cccc2sc3cc(NCC[C@@H]4CCCN4C)ccc3c(=O)c12", "inhibition": "41.3%"}, {"molecule": "CN(C)CC(O)COc1ccc(C(C)(C)c2ccc(OCC(O)CN(C)C)cc2)cc1", "note": "(configuration not stated)", "inhibition": "60.5% (active)"}, {"molecule": "Cc1ccc(C(C(=O)NCC2CCCO2)N(C(=O)c2snc(C(N)=O)c2N)c2ccc(C(C)C)cc2)o1", "note": "(configuration not stated)", "inhibition": "30.4%"}, {"molecule": "COc1cccc(Cn2cnc3c([N+](=O)[O-])c(C)c(C)cc32)c1", "inhibition": "63.7% (active)"}, {"molecule": "COc1ccc(C(CNC(=O)c2ccc(S(=O)(=O)Nc3ccccc3F)cc2)N(C)C)cc1", "note": "(configuration not stated)", "inhibition": "114% (active)"}]}]}
